From PubChem BioAssay (NCI)
This is part of a sample that, as a whole, favours compounds with a hit. Of some 83,000 tested, about 20% had one in any assay.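 Compound tested at a single concentration for 48 hours in 96-well plates; a percent growth value below 10 was scored as active.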 Activity calls are given as the source filed them.

Key:
Assay in all cases: NCI-60 one-dose screen, 48 h (100 = growth as untreated, 0 = no growth, -100 = all killed)
Conditions in all cases: 10 µM unless noted
T-47D breast = tested on: T-47D breast
BT-549 breast = tested on: BT-549 breast
MDA-MB-435 melanoma = tested on: MDA-MB-435 melanoma
SW-620 colon = tested on: SW-620 colon
MCF7 breast = tested on: MCF7 breast
HCT-116 colon = tested on: HCT-116 colon
HCC-2998 colon = tested on: HCC-2998 colon
KM12 colon = tested on: KM12 colon

Measured: growth

COC(=O)C1=C(C)C(=O)CC1
inactive: T-47D breast 127% | BT-549 breast 114% | MDA-MB-435 melanoma 121% | SW-620 colon 106% | MCF7 breast 97.4% | HCT-116 colon 103% | HCC-2998 colon 116% | KM12 colon 121%

CC(=O)c1cc(O)ccc1O
inactive: T-47D breast 108% | BT-549 breast 90.9% | MDA-MB-435 melanoma 108% | SW-620 colon 114% | MCF7 breast 101% | HCT-116 colon 103% | HCC-2998 colon 98.9% | KM12 colon 116%

CS(=O)(=O)c1ccc(/C=C\C(=O)O)cc1
inactive: T-47D breast 103% | BT-549 breast 102% | MDA-MB-435 melanoma 101% | SW-620 colon 81.5% | MCF7 breast 95.8% | HCT-116 colon 93.7% | HCC-2998 colon 110% | KM12 colon 94%

Cc1ccc(/C=N/NC(N)=S)s1
inactive: T-47D breast 100% | BT-549 breast 113% | MDA-MB-435 melanoma 106% | SW-620 colon 107% | MCF7 breast 100% | HCT-116 colon 99.5% | HCC-2998 colon 113% | KM12 colon 107%

C=COC(=O)CCOCC(CC)CCCC (stereo not given)
inactive: T-47D breast 95.9% | BT-549 breast 93.6% | MDA-MB-435 melanoma 99.2% | SW-620 colon 105% | MCF7 breast 96.3% | HCT-116 colon 101% | HCC-2998 colon 105% | KM12 colon 99.9%

CCN(Cc1ccc(Cl)c(Cl)c1)c1ccc2nc(N)nc(N)c2c1C
active: T-47D breast -78% | MDA-MB-435 melanoma -77.4% | SW-620 colon -78.2% | MCF7 breast -92.9% | HCT-116 colon -82.4% | HCC-2998 colon -93.6% | KM12 colon -92.6%
inactive: BT-549 breast 46.4%

Cc1ccccc1CC(N)C(=O)O (stereo not given)
inactive: T-47D breast 103% | BT-549 breast 106% | MDA-MB-435 melanoma 108% | SW-620 colon 121% | MCF7 breast 104% | HCT-116 colon 106% | HCC-2998 colon 117% | KM12 colon 119%

OC(CCN1CCCCC1)(c1ccccc1)c1ccccc1
inactive: T-47D breast 103% | BT-549 breast 107% | MDA-MB-435 melanoma 98.9% | SW-620 colon 107% | MCF7 breast 97.9% | HCT-116 colon 102% | HCC-2998 colon 99.1% | KM12 colon 113%

CC(=O)C[n+]1ccc(C)cc1Sc1ccccc1C
inactive: T-47D breast 82.2% | BT-549 breast 90% | MDA-MB-435 melanoma 101% | SW-620 colon 100% | MCF7 breast 90.3% | HCT-116 colon 92.9% | HCC-2998 colon 108% | KM12 colon 94.1%

O=C(O)c1cccc(-n2ncc(Cl)c(Cl)c2=O)c1
inactive: T-47D breast 102% | BT-549 breast 105% | MDA-MB-435 melanoma 93.2% | SW-620 colon 113% | MCF7 breast 74.8% | HCT-116 colon 105% | HCC-2998 colon 108% | KM12 colon 77.2%

CN(CCCN(C)CCC1CCCCC1)CCC1CCCCC1
inactive: T-47D breast 17.9% | BT-549 breast 39.2% | SW-620 colon 75.2% | HCT-116 colon 47.2% | KM12 colon 46.7%
active: MDA-MB-435 melanoma -26.1% | MCF7 breast -47.4% | HCC-2998 colon -30.1%

O=C(Nc1ccc([N+](=O)[O-])cc1)C(=O)Nc1ccc([N+](=O)[O-])cc1
inactive: T-47D breast 88.7% | BT-549 breast 100% | MDA-MB-435 melanoma 106% | SW-620 colon 96.5% | MCF7 breast 90.6% | HCT-116 colon 97.3% | HCC-2998 colon 103% | KM12 colon 99%

CC(=O)O[C@H]1CC[C@]2(C)C3=C(C(=O)C[C@H]2C1(C)C)[C@]1(C)CC[C@H]([C@H](C)CCC(=O)O)[C@@]1(C)CC3=O
inactive: T-47D breast 91.5% | BT-549 breast 93.9% | MDA-MB-435 melanoma 98.7% | SW-620 colon 85.5% | MCF7 breast 89.6% | HCT-116 colon 99.2% | HCC-2998 colon 102% | KM12 colon 106%

CCCOCc1cn[nH]n1
inactive: T-47D breast 105% | BT-549 breast 109% | MDA-MB-435 melanoma 105% | SW-620 colon 109% | MCF7 breast 103% | HCT-116 colon 107% | HCC-2998 colon 104% | KM12 colon 106%

O=c1nc(Nc2cccc(Cl)c2)oc2cc(Cl)oc(=O)c12
inactive: T-47D breast 61.6% | BT-549 breast 91.2% | MDA-MB-435 melanoma 85.8% | SW-620 colon 74.1% | MCF7 breast 53.8% | HCT-116 colon 55.1% | HCC-2998 colon 96.2% | KM12 colon 81.7%
